Assay results: PubChem BioAssay (Tox21)
Values without a mark were called inactive. Inconclusive results are not listed. Where a call stands in place of a potency, no number is given. Calls of active or inactive are those of the source. Calls follow the shape of the dose curve; as a rule, active = well fitted curve in the direction sought with a large enough effect in the repeat runs; inconclusive = weak or mixed curves; inactive = no such curve, though single readings can be large; an effect the other way counts as inactive or inconclusive.

How the values were obtained:
[1] = qHTS RealTime-Glo MT Cell Viability Assay in HEK293 cells - 0 hour (AID 1224880); also: top concentration of the series differs between compounds; nearly all actives have a fitted effect of over 45% in size
How it was run: (§1)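 HEK293 + NanoLuc + prosubstrate, 600 cells/well; 5 h, 37 C/5% CO2; compound 23 nL in DMSO by pintool; 37 C; luminescence read at 0, 8, 16, 24, 32 and 40 h time points.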

[2] = A CellTox Green Cytotoxicity Assay to monitor cytotoxicity in HEK293 cells - 32 hour (AID 1224881); also: nearly all actives have a fitted effect of over 40% in size
How it was run: (§2)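 Tox21 screen in HEK293: membrane-impermeant cyanine dye fluoresces on binding dead-cell DNA; compound pinned 5 h post-seeding, plates held at 37 C, signal read repeatedly through 40 h.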

[3] = A CellTox Green Cytotoxicity Assay to monitor cytotoxicity in HepG2 cells - 0 hour (AID 1224882); also: nearly all actives have a fitted effect of over 35% in size
How it was run: (§3)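 Measurements at 0, 8, 16, 24, 32 and 40 h of treatment captured CellTox Green fluorescence in HepG2 cells that had been co-plated with reagent and preincubated 5 h at 37 C/5% CO2.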

[4] = A CellTox Green Cytotoxicity Assay to monitor cytotoxicity in HepG2 cells - 32 hour (AID 1224883); also: nearly all actives have a fitted effect of over 50% in size
How it was run: as §3

[5] = A CellTox Green Cytotoxicity Assay to monitor cytotoxicity in HEK293 cells - 8 hour (AID 1224884); also: nearly all actives have a fitted effect of over 35% in size
How it was run: as §2

[6] = qHTS RealTime-Glo MT Cell Viability Assay in HepG2 cells - 16 hour (AID 1224885); also: nearly all actives have a fitted effect of over 50% in size
How it was run: (§4)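 qHTS, HepG2, 600 cells/well, RealTime-Glo (NanoLuc + prosubstrate) added with cells; 5 h preincubation; DMSO compound addition; 37 C; luminescence at 0/8/16/24/32/40 h.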

[7] = qHTS RealTime-Glo MT Cell Viability Assay in HEK293 cells - 24 hour (AID 1224886); also: nearly all actives have a fitted effect of over 50% in size; also: potency is read from the fitted curve at half-maximal effect
How it was run: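 Assay medium contained NanoLuc luciferase plus cell-permeant prosubstrate, added with HEK293 cells at 600 cells/well. After 5 h at 37 C/5% CO2 compounds were added; plates stayed at 37 C for 40 h with serial luminescence reads.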

[8] = qHTS RealTime-Glo MT Cell Viability Assay in HEK293 cells - 8 hour (AID 1224887); also: nearly all actives have a fitted effect of over 50% in size; also: potency is read from the fitted curve at half-maximal effect
How it was run: as §1

[9] = A CellTox Green Cytotoxicity Assay to monitor cytotoxicity in HEK293 cells - 16 hour (AID 1224888); also: nearly all actives have a fitted effect of over 35% in size
How it was run: as §2

[10] = qHTS RealTime-Glo MT Cell Viability Assay in HepG2 cells - 0 hour (AID 1224889); also: nearly all actives have a fitted effect of over 50% in size
How it was run: as §4

Structure (SMILES)	outcome [1]	Potency [2]	Potency [3]	Potency [4]	Potency [5]	outcome [6]	Potency [7]	Potency [8]	Potency [9]	Potency [10]
CCC(C(=O)NC(N)=O)c1ccccc1 (centres undefined)	inactive	inactive	inactive	inactive	inactive	inactive	inactive	inactive	inactive	
OC[C@H]1O[C@@H]2O[C@H]3[C@H](O)[C@@H](O)[C@@H](O[C@H]4[C@H](O)[C@@H](O)[C@@H](O[C@H]5[C@H](O)[C@@H](O)[C@@H](O[C@H]6[C@H](O)[C@@H](O)[C@@H](O[C@H]7[C@H](O)[C@@H](O)[C@@H](O[C@H]8[C@H](O)[C@@H](O)[C@@H](O[C@H]9[C@H](O)[C@@H](O)[C@@H](O[C@H]1[C@H](O)[C@H]2O)O[C@@H]9CO)O[C@@H]8CO)O[C@@H]7CO)O[C@@H]6CO)O[C@@H]5CO)O[C@@H]4CO)O[C@@H]3CO	inactive	inactive	inactive	inactive	inactive	inactive	inactive	inactive	inactive	
NC(CS)C(=O)O (centres undefined)	inactive	inactive	inactive	inactive	inactive	inactive	inactive	inactive	inactive	
O=C1C(CCS(=O)c2ccccc2)C(=O)N(c2ccccc2)N1c1ccccc1 (centres undefined)	inactive	inactive	inactive	inactive	inactive	inactive	inactive	inactive	inactive	
O=c1[nH]c(=O)n([C@H]2O[C@H](CO)[C@@H](O)[C@@H]2O)cc1/C=C\Br	inactive	inactive	inactive	inactive	inactive	inactive	inactive	inactive	inactive	
CCCCCCCCCCC1CO1 (centres undefined)	inactive	inactive	inactive	inactive	inactive	inactive	inactive	inactive	inactive	
N#CC1(O)CCCCC1	inactive	inactive	inactive	inactive	inactive	inactive	inactive	inactive	inactive	inactive
C1=C\CC/C=C\CC/C=C\CC/1	inactive	inactive	inactive	inactive	inactive	inactive	inactive	inactive	inactive	
CN1[C@@H]2CC[C@H]1CC(NC(=O)n1c(=O)[nH]c3ccccc31)C2 (some centres undefined)	inactive	inactive	inactive	inactive	inactive	inactive	inactive	inactive	inactive	
CCCCC1CCCCC(=O)O1 (centres undefined)	inactive	inactive	inactive	inactive	inactive	inactive	inactive	inactive	inactive	
CCn1c(=O)c2c(nc(/C=C/c3ccc(OC)c(OC)c3)n2C)n(CC)c1=O	inactive	inactive	inactive	inactive	inactive	inactive	1690 nM (active)	1510 nM (active)	inactive	
CCCc1ccccc1O	inactive	inactive	inactive	inactive	inactive	inactive	inactive	inactive	inactive	
O=c1[nH]c2ccccc2c(=O)n1CCCl	inactive	inactive	inactive	inactive	inactive	inactive	inactive	inactive	inactive	inactive
O=[N+]([O-])c1ccc(CCO)cc1	inactive	inactive	inactive	inactive	inactive	inactive	inactive	inactive	inactive	inactive
Cc1cc(C)c(NC(=O)CN(CC(=O)O)CC(=O)O)c(C)c1Br	inactive	inactive	inactive	inactive	inactive	inactive	inactive	inactive	inactive	inactive
O=C(O)c1ccc[n+]([O-])c1	inactive	inactive	inactive	inactive	inactive	inactive	inactive	inactive	inactive	inactive
COc1cc(C(=O)N2CCOCC2)cc(OC)c1OC	inactive	inactive	inactive	inactive	inactive	inactive	inactive	inactive	inactive	inactive
CC(C)N1C(=O)c2ccccc2C1=O	inactive	inactive	inactive	inactive	inactive	inactive	inactive	inactive	inactive	inactive
O=C(O)/C=C/c1ccc(/C=C/C(=O)O)cc1	inactive	inactive	inactive	inactive	inactive	inactive	inactive	inactive	inactive	inactive
COc1nc(C)nc(N)n1	inactive	inactive	inactive	inactive	inactive	inactive	inactive	inactive	inactive	inactive
COc1ccc2cc(C=O)ccc2c1	inactive	inactive	inactive	inactive	inactive	inactive	inactive	inactive	inactive	inactive
O=C1OC(=O)c2cc([N+](=O)[O-])ccc21	inactive	inactive	inactive	inactive	inactive	inactive	inactive	inactive	inactive	inactive
CC(C)CCCC(C)NCCC(C)C (centres undefined)	inactive	inactive	inactive	inactive	inactive	inactive	inactive	inactive	inactive	inactive
CC(=O)OC(C)(C)C	inactive	inactive	inactive	inactive	inactive	inactive	inactive	inactive	inactive	inactive
CC1=CC(C)C(C=O)C(C)C1 (centres undefined)	inactive	inactive	inactive	inactive	inactive	inactive	inactive	inactive	inactive	inactive
